Measured values published in PubChem BioAssay (NCATS).
Results filed as inconclusive are left out. Where a call stands in place of a potency, no number is given. Activity calls are given as the source filed them. Calls follow the shape of the dose curve; as a rule, active = well fitted activation curve with a large enough effect; inconclusive = small, poorly fitted or top-dose-only effect; inactive = no such curve, though single readings can be large or run the other way.

The molecules below were run against D(1A) dopamine receptor (Homo sapiens) (UniProt P21728) (assay: HTS Assay for Allosteric Agonists of the Human D1 Dopamine Receptor: Primary Screen for Potentiators (AID 488982)). Details: HEK293 T-REx D1 inducible cells, calcium flux, kinetic fluorescence; series mostly up to 8.37 µM.
Chain of D(1A) dopamine receptor (Homo sapiens) (P21728 whole entry, looked up): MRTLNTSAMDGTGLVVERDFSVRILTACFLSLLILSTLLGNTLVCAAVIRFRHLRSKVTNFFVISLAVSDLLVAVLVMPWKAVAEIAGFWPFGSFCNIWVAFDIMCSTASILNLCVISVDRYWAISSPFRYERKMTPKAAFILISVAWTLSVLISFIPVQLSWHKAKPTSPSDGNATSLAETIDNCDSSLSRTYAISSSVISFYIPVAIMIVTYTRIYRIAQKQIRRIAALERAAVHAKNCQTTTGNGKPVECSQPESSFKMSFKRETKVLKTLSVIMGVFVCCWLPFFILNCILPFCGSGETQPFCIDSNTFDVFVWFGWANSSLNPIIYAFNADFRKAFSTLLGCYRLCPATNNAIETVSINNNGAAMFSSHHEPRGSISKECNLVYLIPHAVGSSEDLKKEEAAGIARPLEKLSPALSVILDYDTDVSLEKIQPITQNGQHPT
Text: Dopamine receptors (DARs) are involved in the etiology and/or therapy of a number of neuropsychiatric and endocrine disorders. For instance, all receptor-based antiparkinsonian drugs work via stimulating the […] DAR subtype whereas all FDA-approved antipsychotic agents are antagonists of this receptor. […] There are three different types of allosteric modulators that we are seeking, two of which will stimulate or augment receptor signaling, allosteric agonists and potentiators, while the third, allosteric antagonists, will attenuate receptor signaling. The present primary screening assay measures compound agonism by tracking calcium flux in a […], inducible Hek293 Trex D1 cell line.
Freshly passaged cells are plated in 1536 well black, clear bottom plates at a density of 4000 cells/well in 3 ul of complete media containing 1x tetracycline inducer. After an overnight incubation at 30 C in 5% CO2, cells are loaded with 2 ul of the no wash Calcium Assay Kit (ABD Bioquest) and incubated at room temperature for 30 to 90 minutes. A 10 cycle (1 second/cycle) baseline measurement is taken and then the FDSS online 1536 pintool delivers 23 nl of compound library (as well as dopamine controls) to the plate. The plate is measured for kinetically at 1 cycle/sec for 180 seconds and is considered to be the agonist portion of the assay (eg, compounds which activate a positive calcium response during this portion are flagged as potential agonists). Following the 180 second read, 1 ul of an EC20 of dopamine is delivered by an onboard pipette head. Measurements are taken kinetically for an additional 180 seconds.
Potency is read from the fitted curve at half-maximal effect.

Structure (SMILES) | Potency
CC[C@H](NC(=O)c1c(C)c(-c2ccccc2)nc2ccccc12)c1ccccc1 | inactive
CC(N)=O | inactive
NC(N)=NC(N)=Nc1ccccc1 | inactive
O=C(O)Cc1c[nH]c2ccc(O)cc12 | inactive
O=C(O)c1ccccc1Nc1cccc(OCc2ccc3ccccc3n2)c1 | inactive
CCN(c1nc(N)c(C(=O)N=C(N)N)nc1Cl)C(C)C | inactive
COC(=O)[C@H](NC(=O)c1cc(-c2ccccc2)nc2ccccc12)c1ccccc1 | inactive
Nc1ncnc2c1nc(Br)n2C1OC2COP(=O)(O)O[C@@H]2C1O (stereo not given in full) | inactive
N#Cc1cc([N+](=O)[O-])c2sc(C(N)=O)[n+]([O-])c2c1 | inactive
NC(C(=O)N[C@@H]1C(=O)N2C(C(=O)O)=C(Cl)CS[C@H]12)c1ccccc1 (stereo not given in full) | inactive
CC1CNCCN1S(=O)(=O)c1cccc2cnccc12 (stereo not given) | inactive
CNC(=O)c1cc2c(cn1)[nH]c1ccccc12 | inactive
NCCCCN=C(N)N | inactive
Cn1ccnc1 | inactive
O=S(=O)(c1cccc2c(Cl)cccc12)N1CCCNCC1 | inactive
NC(=O)CNCCC(c1ccccc1)c1ccccc1 | inactive
Cc1cc2c(cc1Cl)N(C(=O)Nc1ccnc3ccccc13)CC2 | inactive
C[C@]12C=CC(=O)C=C1CC[C@@H]1C2=CC[C@]2(C)[C@@H](C(=O)CN3CCN(c4cc(N5CCCC5)nc(N5CCCC5)n4)CC3)CC[C@@H]12 | inactive
COc1ccccc1N1CCN(CCCCNC(=O)c2ccc3ccccc3c2)CC1 | inactive
O=c1oc(Cl)c(Cl)c2ccccc12 | inactive

Structure (SMILES) | Potency
CSc1nc(N)c2ncn([C@@H]3O[C@H](COP(=O)(O)OP(=O)(O)O)C(O)[C@H]3O)c2n1 (stereo not given in full) | 51.7 nM (active)
COc1cccc(OC)c1OCCNCC1CSc2ccccc2O1 (stereo not given) | inactive
CC(=O)SC1CC2=CC(=O)CC[C@]2(C)C2CC[C@@]3(C)C(CC[C@@]34CCC(=O)O4)C12 (stereo not given in full) | inactive
CCCCOc1cc(CC2CNC(=O)N2)ccc1OC (stereo not given) | inactive
O=c1[nH]c(=O)c2nc3ccccc3nc2[nH]1 | inactive
c1ccc(CN2CCC3(CCCc4ccccc43)CC2)cc1 | inactive
CC[C@@H]1Cc2cc(O)ccc2C2=C1c1ccc(O)cc1C[C@H]2CC | 2590 nM (active)
N[C@H](C(=O)O)c1cc(O)cc(O)c1 | inactive
C=CCNc1ncnc2ccc(Br)cc12 | inactive
O=c1[nH]c2cc(Cl)ccc2c(O)c1-c1ccc(Oc2ccccc2)cc1 | inactive
N[C@@H](Cc1ccc(F)cc1)C(=O)O | inactive
NCCC1CCCC(CCN)N1 (stereo not given) | inactive
O=C(O)c1cccnc1C(=O)O | inactive
CCCCCCCCCC(=O)NC(CN1CCOCC1)[C@H](O)c1ccccc1 (stereo not given in full) | inactive
O=C(O)/C=C/c1cnc[nH]1 | inactive
N[C@H](C(=O)O)[C@H](O)C(=O)O | inactive
Nc1ncnc2c1ncn2C1CCCO1 (stereo not given) | inactive
N[C@H](C(=O)O)[C@H](Cc1ccccc1)C(=O)O | inactive
CCCCCC(O)CCCC(=O)O (stereo not given) | inactive
Nc1ncnc2c1ncn2C1CCCC1 | inactive
